# From PubChem BioAssay (NCATS)
# Results filed as inconclusive are left out. Entries that show only a call come without a potency. Calls of active or inactive are those of the source. Calls follow the shape of the dose curve; as a rule, active = well fitted inhibition curve with a large enough effect; inconclusive = small, poorly fitted or top-dose-only effect; inactive = no such curve, though single readings can be large or run the other way.
# Target: Cytochrome P450 2D6 (Homo sapiens) (UniProt P10635)
# Test: qHTS Assay for Inhibitors and Substrates of Cytochrome P450 2D6 (AID 891); also: nearly all actives have a fitted effect of over 60% in size
# Conditions: recombinant CYP2D6, luciferin-ME EGE luminescence; series mostly up to 57.1 µM
# Protocol: NIH Molecular Libraries Screening Centers Network [MLSCN]
# NIH Chemical Genomics Center [NCGC]
# The P450 gene superfamily is involved in the metabolism and clearance of xenobiotics. This assay used human CYP2D6 to measure the demethylation of ethylene glycol ester of luciferin 6' methyl ether (Luciferin-ME EGE; […]) to luciferin. The luciferin is then measured by luminescence after the addition of a luciferase detection reagent. Luciferin-ME EGE concentration in the assay was equal to its Km for CYP2D6. Inhibitors and some substrates limit the production of luciferin, and decrease measured luminescence.
# NCGC Assay Protocol Summary:
# Two uL of enzyme and substrate mix (final concentrations: 5nM CYP2D6, 30uM Luciferin-ME EGE, 100mM KPO4) were dispensed into a white, solid bottom 1536-well microtiter plate. 23nL of compound was transferred by a pin tool. The plate was incubated at room temperature for 10 min. Two uL of an NADPH regeneration solution (Promega supplied reagent) was dispensed and the reaction was allowed to continue for 60 min at room temperature. Then the reaction was stopped by reconstituted luciferin detection buffer. After another 20 min of incubation the plate was read on the ViewLux (Perkin Elmer) at 60 sec exposure and 2x2 binning. This protocol was carried out with Promega-Glo reagents and further information can be found at http://www.promega.com/tbs/tb325/tb325.pdf. Data were normalized to the to AC100 inhibition (1.43 uM quinidine).
# Keywords: P450, CYP2D6, Luciferase, MLSMR, MLSCN, NIH Roadmap, qHTS, NCGC
# Potency is read from the fitted curve at half-maximal effect.
# Cytochrome P450 2D6 (Homo sapiens), sequence (P10635 whole entry, looked up): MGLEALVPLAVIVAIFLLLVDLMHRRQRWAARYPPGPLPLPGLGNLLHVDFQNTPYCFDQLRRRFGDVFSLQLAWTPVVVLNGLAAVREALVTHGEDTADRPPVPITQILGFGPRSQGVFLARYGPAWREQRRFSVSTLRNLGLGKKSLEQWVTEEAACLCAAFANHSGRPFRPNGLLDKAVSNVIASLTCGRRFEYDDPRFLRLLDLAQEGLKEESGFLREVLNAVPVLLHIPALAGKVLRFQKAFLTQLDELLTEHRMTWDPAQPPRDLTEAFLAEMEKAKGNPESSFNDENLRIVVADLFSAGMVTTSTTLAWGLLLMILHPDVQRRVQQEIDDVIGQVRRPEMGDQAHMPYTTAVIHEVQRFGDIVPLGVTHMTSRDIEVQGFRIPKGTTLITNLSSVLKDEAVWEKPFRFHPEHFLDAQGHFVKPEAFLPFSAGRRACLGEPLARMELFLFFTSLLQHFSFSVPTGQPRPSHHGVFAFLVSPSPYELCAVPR
row,Compound,Potency
1,COc1cc2c(cc1OC)[C@@H]1C(=O)c3ccc4c(c3O[C@@H]1CO2)C=CC(C)(C)O4,0.0631 µM (active)
2,CC(C)Oc1cccnc1N(C)C1CCN(Cc2ccccc2)CC1,7.94 µM (active)
3,CC(=O)NCCc1c[nH]c2ccccc12,inactive
4,c1ccc2sc(C3(N4CCCCC4)CCCCC3)cc2c1,3.16 µM (active)
5,O=c1cccc2n1CC1CNC[C@H]2C1,inactive
6,CCn1cc(C(=O)O)c(=O)c2cc3c(cc21)OCO3,inactive
7,O=C1CCCN1CC#CCN1CCCC1,7.94 µM (active)
8,CCCN(CCC)[C@@H]1CCc2ccc(O)cc2C1,0.794 µM (active)
9,CC[C@@]1(O)C(=O)OCc2c1cc1n(c2=O)Cc2cc3ccccc3nc2-1,inactive
10,CCCCc1ccc(C(=O)O)nc1,inactive
